HSF1 inhib: HSF1 inhibition; NIH3T3-HGL HSE-luciferase, MG132-induced, luminescence 8 h; hits give low values; activity change, negative = inhibition, % at 7.5 µM (by protocol); actives 0.77% (n = 300,000); AID 2098;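 active = more than half of replicate wells show activity change below -50%, luminescence cut by over half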;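 note: luciferase reports HSF-1 transcriptional activity via heat shock element; 0% = median of DMSO wells and -100% = zero luminescence signal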
HSF-1 act: increases HSF-1 driven luciferase reporter signal | activation, % at 9 µM | AID 504408 | actives 1.7% (n = 300,000) | NIH3T3-HGL HSF-1 luciferase reporter, MG132, 8 h; 100% = twice DMSO control signal;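 active = mean replicate activation of at least 50% with a set share of replicates each reaching 50%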;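 note: 0% = median of the neutral control wells and 100% = twice that signal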
AHR activator: activates the human aryl hydrocarbon receptor; AID 2796; AHR-responsive luciferase reporter cells, luminescence; actives 2.5% (n = 320,000); P35869; activation, % at 5 µM; in the data active = activation above about 47%;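 note: 0% = vehicle wells and 100% = reference agonist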
Target sequence (P35869 whole entry, looked up): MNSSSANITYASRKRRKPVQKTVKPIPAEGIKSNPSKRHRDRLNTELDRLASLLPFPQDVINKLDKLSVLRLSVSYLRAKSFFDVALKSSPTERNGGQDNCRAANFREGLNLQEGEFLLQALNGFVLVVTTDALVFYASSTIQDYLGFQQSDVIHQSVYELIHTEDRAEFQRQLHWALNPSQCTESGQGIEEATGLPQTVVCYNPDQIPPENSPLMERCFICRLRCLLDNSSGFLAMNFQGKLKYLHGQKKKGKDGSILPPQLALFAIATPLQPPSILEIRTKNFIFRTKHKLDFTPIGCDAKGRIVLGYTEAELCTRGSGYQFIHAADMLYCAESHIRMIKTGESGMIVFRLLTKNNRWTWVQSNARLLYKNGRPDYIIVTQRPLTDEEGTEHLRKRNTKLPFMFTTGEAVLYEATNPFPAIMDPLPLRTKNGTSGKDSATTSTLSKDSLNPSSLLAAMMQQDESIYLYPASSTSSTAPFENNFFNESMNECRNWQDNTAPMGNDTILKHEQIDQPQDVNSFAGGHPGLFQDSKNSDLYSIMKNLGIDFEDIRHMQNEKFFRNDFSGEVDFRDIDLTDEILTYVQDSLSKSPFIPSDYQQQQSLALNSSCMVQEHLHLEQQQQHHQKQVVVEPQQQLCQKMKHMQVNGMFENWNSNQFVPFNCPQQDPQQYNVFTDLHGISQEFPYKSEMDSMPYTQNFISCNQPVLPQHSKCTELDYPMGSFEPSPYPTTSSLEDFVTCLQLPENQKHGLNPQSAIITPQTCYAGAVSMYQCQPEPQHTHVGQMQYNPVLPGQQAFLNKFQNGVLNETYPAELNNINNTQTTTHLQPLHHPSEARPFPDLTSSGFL
GAA850 FXN act: increases GAA850 frataxin promoter reporter activity; HEK293 lucGAA850 FXN promoter luciferase reporter, 24 h; percent of 10 µM SAHA response; activation, % at 6 µM; actives 0.56% (n = 360,000); AID 540364;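 active = activation above the average of all compounds screened plus 3 SD, cutoff fixed separately per campaign, cut at about 7.5% in these data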;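 note: 0% = DMSO wells and 100% = 10 µM SAHA wells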
GAA30 FXN cntr: GAA30 FXN promoter activation counter-screen; shares compounds with GAA850 FXN act; HEK293 lucGAA30 FXN promoter luciferase, 24 h; DMSO = 0%, 5 µM ipriflavone = 100%; activation, % at 6 µM; actives 66% (n = 1,900);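 active = mean activation above the mean of solvent-only control wells plus 3 SD, cut at about 22% in these data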;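 note: counterscreen of GAA850 promoter hits where activity marks nonselective or luminescence artifacts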
FXN GAA850 conf: confirmation of GAA850 frataxin (FXN) promoter activators. shares compounds with GAA850 FXN act. HEK293 lucGAA850 FXN promoter luciferase reporter, 24 h; 100% = activation by SAHA. activation, % at 6 µM. actives 86% (n = 1,900);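 active = mean activation above a set limit taken from the primary screen, cut at about 8% in these data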;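 note: 0% = DMSO wells and 100% = 10 µM SAHA wells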
An asterisk follows results filed as active; ? = inconclusive; nt = no result given. The list is not random: actives were taken first. Their share in the collection is about 4.6%.

SMILES	HSF1 inhib	HSF-1 act	AHR activator	GAA850 FXN act	GAA30 FXN cntr	FXN GAA850 conf
FC(F)Oc1ccccc1/C=N/n1cnc2ccccc21	14.8	15.6	49.1*	8.0*	95.5*	28.6*
O=C(Cn1ncc2c3ccccc3n(Cc3ccccc3)c2c1=O)N1CCN(c2ncccn2)CC1	0.4	18.9	2.5	-3.1	nt	nt
O=C(N/N=C\c1ccco1)Nc1cccc(Cl)c1	30.3	69.0*	51.7*	9.0*	102.6*	37.6*
COc1ccc2[nH]c3c(C)c4ccncc4c(C)c3c2c1	50.5	?	32.0	12.1*	-25.2	64.0*
O=C(Nc1ccc(-c2nc3ccc(NC(=O)c4cccs4)cc3[nH]2)cc1)c1cccs1	5.2	2.5	-1.2	15.0*	2.5	31.9*
Cc1cc(C)cc(-n2c(SCC(=O)NCc3ccc4c(c3)OCO4)nc3ccccc3c2=O)c1	6.3	14.4	2.6	8.6*	17.8	7.0
COc1ccc(C(=O)NC2=NCCS2)cc1	21.9	35.0	12.7	5.1	nt	nt
CCN(CC)Cc1c(O)ccc2c(=O)c(-c3ccc(Cl)cc3)coc12	1.1	13.0	-0.4	1.4	nt	nt
COc1ccc(OC)c(-c2cc(C(=O)Nc3c(C)nn(Cc4ccccc4)c3C)no2)c1	8.3	15.5	-10.0	7.8*	8.0	12.5*
OC1CCN(C(c2ccc3ncccc3c2)c2nnnn2C2CCCCC2)CC1 (stereo unspecified)	6.2	2.0	-1.0	7.8*	7.6	7.5
O=[N+]([O-])c1ccc(-c2cn3ccccc3n2)cc1	-1.9	9.4	-1.6	9.2*	107.6*	50.3*
COc1ccc(Oc2cnn(-c3ccccc3)c(=O)c2Br)cc1	-0.8	18.6	0.6	0.0	nt	nt
COC(=O)c1c(-c2ccc(SC)cc2)sc2ccc(OC)cc12	nt	nt	18.0	4.4	nt	nt
CCC1CCCCN1C(=O)c1cc(COc2ccc3ncccc3c2)on1 (stereo unspecified)	-3.9	-14.6	-4.5	-3.2	nt	nt
O=C(NCCCN1CCOCC1)c1cc(-c2ccc(F)cc2)on1	-7.1	-20.3	-6.3	9.9*	48.4*	18.2*
CC(=O)c1c(C)[nH]c(C2=NNC(=NCc3ccccc3)SC2)c1C	-0.3	-12.7	8.2	1.2	nt	nt
COc1c(C(=O)Nc2ccc(Br)cn2)ccc2ccccc12	7.1	33.1	45.0	5.1	nt	nt
COc1c(F)c(F)c(C(=O)Nc2ccccc2N2CCN(C(=O)C(C)C)CC2)c(F)c1F	-2.9	29.2	45.1	10.5*	7.8	3.1
Cc1ccc(Nc2nc(CSc3nnc(-c4ccccc4)n3C)cs2)cc1	15.2	43.0	26.0	7.6*	120.2*	41.1*
O=C(CSC(=S)N1CCSCC1)c1ccc(Cl)cc1	5.1	-6.2	-2.9	9.8*	114.5*	41.9*
CCOC(=O)c1cc(-c2ccc(OC)cc2)n(CCC(=O)NCCN2CCC(C)CC2)c1C	20.6	20.2	-0.8	17.4*	25.9*	15.3*
CCN1CCN(c2ccc(NC(=O)c3ccc([N+](=O)[O-])o3)cc2Cl)CC1	-42.6	-42.0	nt	4.4	nt	nt
CCNC(=S)Nc1ccc(NC(=O)c2ccccc2O)cc1	3.0	14.4	0.1	1.5	nt	nt
CC(=O)c1ccc(NC(=S)N(C)C2CCN(C)CC2)cc1	-6.7	22.5	2.4	14.4*	22.1*	6.9
Cc1ccc(NN2C(=O)C=C(c3ccccc3)C2=O)cc1	148	207*	nt	10.0*	32*	28*
SMILES	HSF1 inhib	HSF-1 act	AHR activator	GAA850 FXN act	GAA30 FXN cntr	FXN GAA850 conf
O=C(c1ccc(-c2ccc([N+](=O)[O-])cc2)o1)N1CCCCC1	56.7	87.2*	-4.8	8.5*	125.3*	44.0*
Cc1ccccc1Nc1nc(N)nc(-c2oc3ccccc3c2C)n1	42.7	71.9*	-6.3	8.6*	100.9*	51.6*
O=C(NCCN1CCOCC1)NC1(C(F)(F)F)Oc2ccc(Cl)cc2O1 (stereo unspecified)	6.6	34.8	-0.2	14.7*	36.0*	20.2*
COc1ccc(NC(=O)c2oc3ccccc3c2NC(=O)COc2ccccc2OC)c(OC)c1	-14.1	-22.8	23.0	-1.2	nt	nt
COc1ccc(CCN(C)c2ccc(S(=O)(=O)N3CCCC3)cc2[N+](=O)[O-])cc1OC	3.9	19.9	0.9	9.9*	9.2	10.6*
COc1cc(C(=O)OC(C)CN2CCOCC2)cc(OC)c1OC (stereo unspecified)	-1.0	18.5	0.0	0.6	nt	nt
C=CCn1c2ccccc2c(=O)c2cc(C#CC3(O)CCCCC3)ccc21	-43.6	-48.9	22.4	11.2*	104.2*	55.0*
Cc1ccccc1OCc1nc2ccccc2[nH]1	13.2	31.0	3.1	5.1	nt	nt
O=C1CNC(=S)N1Cc1ccc(Cl)cc1	4.9	5.8	4.3	-0.8	nt	nt
CCCCCn1c(Sc2ncccn2)nc2c1c(=O)[nH]c(=O)n2C	7.6	14.3	4.5	2.0	nt	nt
Cn1c(=O)c2cn(-c3ccccc3)cc2n(C)c1=O	-3.0	-15.1	8.8	0.9	nt	nt
Cc1c(-c2nc(N)nc(Nc3ccc(F)cc3)n2)oc2ccccc12	22.7	44.3	-12.0	9.8*	89.4*	37.7*
Cc1nc2ccccn2c1C(=O)N/N=C/c1ccccc1	0.4	2.6	17.3	1.0	nt	nt
O=C(NCc1ccco1)c1ccc(Cn2c(=O)c3ccccc3n(Cc3cccc(Cl)c3)c2=O)cc1	16.2	20.2	0.7	10.7*	13.0	6.0
COc1cccc(NC(=O)Nc2cc(C)ccc2F)c1	9.7	8.5	18.0	8.2*	79.6*	25.4*
CN(C(=O)Cn1nc(Cl)ccc1=O)C1CCCN(Cc2ccccc2F)C1 (stereo unspecified)	-5.2	-9.3	1.5	0.7	nt	nt
Cc1ccc(S(=O)(=O)NNC(=O)C(=O)NNS(=O)(=O)c2ccc(C)cc2)cc1	nt	nt	-2.0	3.4	nt	nt
N/C(=N\OC(=O)c1cccs1)c1ccccc1	13.7	26.2	23.1	7.7*	99.0*	28.4*
COc1cc(NC(=O)c2cc3ccccc3o2)c(OC)cc1Br	-15.2	-12.0	43.7	17.3*	24.1*	15.9*
Cc1ccccc1S(=O)(=O)N(C)C[C@@H]1OCc2ccccc2-c2c(n(C)c3ccccc23)C(=O)N([C@H](C)CO)C[C@@H]1C	nt	nt	nt	19.6*	17.8	10.3*
CN(C)C(=O)c1ccc(NS(=O)(=O)c2ccc3c(c2)OCCO3)cc1	-43.2	-52.8	-4.8	-0.2	nt	nt
O=C(c1coc2ccc(O)cc12)C1CC1	0.5	-15.0	-6.4	-1.4	nt	nt
Clc1ccc(-c2csc(Nc3ccccc3)[n+]2Cc2ccco2)c(Cl)c1	112.7	92.2*	nt	7.9*	82.6*	36.5*
CCN(CC)c1ccc(/C=N/NC(=O)Cc2cccs2)cc1	-9.2	-0.4	24.6	0.5	nt	nt
CCc1ccc(NC(=O)C2CCCN2S(=O)(=O)c2ccc3c(c2)C(C)(C)C(=O)N3C)cc1 (stereo unspecified)	2.7	7.7	-0.2	-1.2	nt	nt

Assay outcomes from PubChem BioAssay.
